Measurements: PubChem BioAssay AID1566 (Sanford-Burnham Center for Chemical Genomics, 2009)
Among all 290,000 compounds or so, about 1,800 (0.62%) were called active. This is one part of a sample in which actives are shown more often than they occur. Rule as the data show it: active = inhibition above about 50%; inactive = the rest.

test: NOD2 signaling inhibitors, cell-based, luminescence, uHTS, HEK293 (AID 1566); conditions: HEK293 NOD2/NF-kB luciferase reporter, at 4 µM, active compounds read high

inhibition, active:
N#Cc1ccccc1COc1ccc(/C=C/C(=O)O)cc1 64.4%
Cc1cc(C2=NNC(=NC3CC3)SC2)c(C)n1-c1ccccc1 90.5%
CCOC(=O)C1=C(c2ccccc2)O/C(=C(/C#N)C(F)(F)F)S1 51.4%
COc1ccc(CCNC(=O)Nc2cccc([N+](=O)[O-])c2)cc1 79.5%
COc1cc2ccccc2cc1C(=O)Nc1ccc(NC(=O)c2cccs2)cc1 60.7%
O=C(Nc1nc(-c2ccccc2)cs1)c1ccc(N2CCOCC2)c([N+](=O)[O-])c1 68.1%
CCN(CC)c1ccc2nc3ccccc3[n+](CC)c2c1 74.8%

inhibition, inactive:
COCCn1c(C)cc(C2=NNC(=Nc3ccccc3)SC2)c1C -146%
N/C(=N\OC(=O)c1ccccc1)c1ccccn1 -52.6%
Cc1cc(=O)[nH]c(SCc2ccc(Cl)cc2Cl)n1 4.6%
Cc1csc2c(=O)sc(NC(=O)c3cccs3)nc12 25.6%
Cn1c(=O)c2c(nc(CN3CCN(c4ccccc4F)CC3)n2CCN2CCOCC2)n(C)c1=O 9%
N#Cc1c(NCCN)nc(-c2ccccc2)c2c1CCCC2 10.4%
CN(C)Cc1c(O)ccc2c(-c3ccccc3)cc(=O)oc12 1.4%
O=C(c1ccccc1)c1cc([N+](=O)[O-])ccc1N1CCOCC1 5.9%
Cc1cc(N2CCN(c3nc(-c4ccccc4)cs3)CC2)c2ccccc2n1 26.2%
Cc1cc(C)c2nc(Cl)c(CN(Cc3ccco3)C(=O)Nc3ccccc3C)cc2c1 -17.6%
Cc1ccc(S(=O)(=O)C(C#N)c2nc3ccccc3nc2N2CCCCC2)cc1 (stereo not drawn) 7.4%
CCC(C)(C)NC(=O)C1CC(=O)N(CCc2ccc(F)cc2)C1 (stereo not drawn) 12.1%
COc1ccccc1CC(=O)Nc1ccc(NC(=O)c2cccs2)cc1 -13%
COc1ccccc1OCc1nnc(SCC(=O)N2CCCCC2)o1 -9.8%
Cc1cc(C(=O)N2CCN(Cc3ccccc3)CC2)ccc1[N+](=O)[O-] 6.4%
O=C(Nc1cnc2ccccc2c1)c1ccncc1 -72%
Cc1ccc(-n2c(C)cc(/C=N/NC(=O)c3ccncc3)c2C)c(C)c1 7%
COc1cc(/C=C2\CCOC2=O)cc(OC)c1OC -11.1%
CC(=O)c1cccc(NC(=O)N2CCCCCC2)c1 6.3%
CNC(=O)COC(=O)c1c2c(nc3ccccc13)CCC2 4.8%
O=C(Nc1nnc(C2CC2)s1)c1ccc(Cl)c(S(=O)(=O)N2CCc3ccccc3C2)c1 41.6%
CC1C(=O)N(Cc2ccccc2)c2ccccc2N1C(=O)c1ccccc1 (stereo not drawn) 13.9%
Cc1cc(C(=O)COc2ccc3ccc(=O)oc3c2)c(C)n1Cc1cccs1 -4.5%
Cc1ccc(NC(=S)N(C)C)cc1C -14.4%
O=C(Oc1ccccc1C(=O)Nc1ccccc1)c1ccc(Br)c([N+](=O)[O-])c1 -12.7%
COC(=O)c1nc2nc(-c3cccs3)cc(C(F)(F)F)n2n1 9.2%
Cc1cc(C(=O)CN2C(=O)C3CC=CCC3C2=O)c(C)n1-c1ccccc1 (stereo not drawn) -109%
Cc1cc(C(=O)CSc2nncn2C)c(C)n1-c1ccccc1 -52.4%
CN(Cc1cn[nH]c1-c1ccc2c(c1)OCO2)C1CCOCC1 10.5%
COc1ccc(-n2c3c(cc(C#N)c2=O)C(=O)CCC3)cc1 6.2%
O=c1cc(O)c2sc(Nc3cccc(C(F)(F)F)c3)nc2[nH]1 16.5%
CNC(=O)CN(c1cc([N+](=O)[O-])ccc1OC)S(C)(=O)=O 12.6%
CC(=O)c1ccc(O)c(CC=C(C)C)c1 34.2%
Cc1sc(NC(=O)c2cccc([N+](=O)[O-])c2)c(C(N)=O)c1-c1ccc(C(C)(C)C)cc1 7.8%
C=CCSc1nc2sc(C)c(C)c2c(=O)[nH]1 7.9%
Cc1cnc(C(=O)Nc2ccc(N3CCOCC3)cc2)cn1 -3.6%
COc1ccc(OC)c(S(=O)(=O)N/N=C\c2ccc3c(c2)OCO3)c1 -26.9%
COc1ccnc(Oc2ccccc2)c1C(=O)N/C=N/OCc1ccccc1F 2.7%
Cc1cc(CNC(=O)c2cccc([N+](=O)[O-])c2C)c2ccccc2n1 31.5%
O=C(c1ccccc1)c1coc2c1C(=O)c1ccccc1C2=O 28.9%
N#CC1=C(SCc2ccccc2)NC(=O)CC1c1cccc(O)c1 (stereo not drawn) 12.9%
